bovine MsrA act: bovine methionine sulfoxide reductase A activation; purified bovine MsrA, absorbance read-out; activation, % at 10.6 µM; hit rate 0.3% among 360,000; AID 602163; in the data active means activation above about 7.5%;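 further: 0% = vehicle and 100% = reference activator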
rCAG binder: binds r(CAG) RNA repeats | inhibition, % at 3 µM | hit rate 1.3% among 370,000 | r(CAG) RNA repeat, TO-PRO-1 dye displacement fluorescence | AID 651821;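 active means inhibition above the plate cutoff, the mean of all test compounds on that plate plus 3 SD, cut at about 35% in these data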;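 further: 0% = DMSO alone and 100% = 100 µM mitoxantrone as full dye displacement; higher means more dye released from RNA so lower well fluorescence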
NadD block: blocks S. aureus nicotinate mononucleotide adenylyltransferase; purified NadD enzyme, colorimetric absorbance read-out; inhibition, % at 20 µM; hit rate 0.78% among 360,000; AID 602399; in the data active means inhibition above about 26%
MsrA inh: inhibitors of bovine MsrA; purified bovine MsrA, absorbance read-out; inhibition, % at 15.5 µM; hit rate 0.75% among 360,000; AID 651718;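 further: 0% = vehicle wells with enzyme and 100% = reference inhibitor wells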
MsrA inh confirm: confirmation of bovine MsrA inhibitors; shares compounds with MsrA inh; hit rate 41% among 2,300; inhibition, % at 15.5 µM; AID 651822; purified bovine MsrA, absorbance read-out;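 further: coupled to thioredoxin reductase with NADPH and selenocystamine and DMSO as substrate; 0% = vehicle only and 100% = full effect of reference inhibitor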
* marks the source's active call; other numbers are inactive results. Shown are actives, neighbours in structure and some others; about 2.7% of the full set was active somewhere. Unless noted, no stated cut-off is given here; in the data, active means inhibition above about 4.5%; inactive means the rest.

How did O=C(NCc1ccccn1)[C@@H]1CCCN1C(=O)[C@@H]1CCCN1C(=O)c1cccc2ccccc12 do in these assays?
bovine MsrA act: -10.3; rCAG binder: -0.7; NadD block: -0.3; MsrA inh: -0.3

What do the screens show for `COC(=O)c1ccc(Cn2c(C)c(C(=O)NCc3cccc(C(F)(F)F)c3)sc2=O)o1`?
bovine MsrA act: -2.0; rCAG binder: 2.7; NadD block: 1.3; MsrA inh: -1.0

Results for O=C(O)c1ccc(NC(=O)c2cn(-c3ccccc3)nc2-c2ccc(F)cc2)cc1 ?
bovine MsrA act: -6.0; rCAG binder: 30.4; NadD block: -2.8; MsrA inh: -0.7

Results for O=C(Nc1ccccc1C(=O)O)c1ccc(NC(=O)c2ccc(Br)o2)cc1 ?
bovine MsrA act: -0.2; NadD block: -6.2

Results for CCOC(=O)C1=C(C)N=c2s/c(=C\c3ccc(C(=O)O)cc3)c(=O)n2C1c1ccc(F)cc1 (centres undefined) ?
bovine MsrA act: -6.3; rCAG binder: 6.4; NadD block: 26.4; MsrA inh: 0.8

How did COc1ccc(C2=NS(=O)(=O)N(C)C(C(=O)N3CCCCC3C)=C2)cc1 (centres undefined) do in these assays?
bovine MsrA act: -5.8; rCAG binder: -0.6; NadD block: -6.8; MsrA inh: 5.9*; MsrA inh confirm: 2.9

How did Cc1ccccc1NC(=O)COC(=O)c1cc(S(=O)(=O)N2CCOCC2)ccc1C do in these assays?
bovine MsrA act: -1.4; rCAG binder: 0.1; NadD block: -2.2; MsrA inh: 0.7

How did O=C(O)c1ccc(/C=C(\c2nc3ccccc3[nH]2)c2nc3ccccc3s2)cc1 do in these assays?
bovine MsrA act: -10.5; rCAG binder: 21.7; NadD block: 3.4; MsrA inh: 5.4*; MsrA inh confirm: 5.3*

What do the screens show for `C/C(=N\N=C1\NC(=O)C(CC(=O)Nc2ccc(Cl)cc2)S1)c1ccco1` (centres undefined)?
bovine MsrA act: -5.3; rCAG binder: 27.9; NadD block: -1.2; MsrA inh: 4.8*; MsrA inh confirm: 4.8*

Results for Cc1nnc(N/N=C/c2ccc(-c3ccccc3F)o2)n1N ?
bovine MsrA act: 1.4; rCAG binder: 1.5; NadD block: 1.5; MsrA inh: 6.1*; MsrA inh confirm: 6.0*

How did CCOc1ccc(N(C)S(=O)(=O)c2cc(-c3cc(C)no3)ccc2C)cc1 do in these assays?
bovine MsrA act: -3.1; rCAG binder: 2.3; NadD block: -1.8; MsrA inh: 11.9*; MsrA inh confirm: 11.2*

What do the screens show for `COc1ccc(/C=C2\SC(=S)N(N3CCOCC3)C2=O)c(OC)c1`?
bovine MsrA act: -7.0; rCAG binder: 1.4; NadD block: -11.0; MsrA inh: 0.8

Results for COc1ccc(C2=NS(=O)(=O)N(C)C(C(=O)NCc3cccs3)=C2)cc1OC ?
bovine MsrA act: -1.6; rCAG binder: 0.3; NadD block: -3.6; MsrA inh: 4.7*; MsrA inh confirm: 1.7

How did Cc1ccc(S(=O)(=O)N2[C@@H](c3ccc4c(c3)OCO4)C(C(=O)O)=C[C@H]2C(C)(C)C)cc1 do in these assays?
bovine MsrA act: 1.1; rCAG binder: 31.2; NadD block: -1.3; MsrA inh: 1.7

How did O=C(O)c1ccccc1C(=O)Nc1ccc(Nc2ccc([N+](=O)[O-])cc2[N+](=O)[O-])cc1 do in these assays?
bovine MsrA act: -12.8; rCAG binder: 1.0; NadD block: -0.9; MsrA inh: 5.1*; MsrA inh confirm: 3.0

How did C(=C\c1ccccc1)/C=N/Nc1nc(N2CCOCC2)nc(N2CCOCC2)n1 do in these assays?
bovine MsrA act: -2.6; rCAG binder: -5.0; NadD block: 3.6; MsrA inh: 7.5*; MsrA inh confirm: 6.8*

How did N#Cc1cn(-c2ccccc2)nc1-c1ccco1 do in these assays?
bovine MsrA act: -6.2; rCAG binder: 10.9; NadD block: 9.1; MsrA inh: 5.2*; MsrA inh confirm: 3.8

What do the screens show for `O=C(O)c1ccccc1C(=O)Nc1cccc([N+](=O)[O-])c1`?
bovine MsrA act: -3.2; rCAG binder: 1.5; NadD block: 0.6; MsrA inh: 0.2

How did O=C(Nc1ccc(O)cc1)c1ccc2c(c1)C(=O)N(Cc1ccco1)C2=O do in these assays?
bovine MsrA act: -5.9; rCAG binder: 14.4; NadD block: -4.8; MsrA inh: 0.8

How did O=C(NC1CCCCN(Cc2cccc(Cl)c2)C1=O)c1cccc(C(F)(F)F)c1 (centres undefined) do in these assays?
rCAG binder: -4.0

Results for O=C(Nc1ccc2c(c1)OCO2)c1c(Cl)nc2sccn12 ?
bovine MsrA act: 1.0; rCAG binder: 0.5; NadD block: 1.8; MsrA inh: 10.2*; MsrA inh confirm: 3.4

Results for C/C(=N\NC(=O)c1ccc(N/N=C(\C)c2ccncc2)cc1)c1ccncc1 ?
bovine MsrA act: -0.3; rCAG binder: 6.2; NadD block: -11.6; MsrA inh: 5.8*; MsrA inh confirm: 6.2*

What do the screens show for `CC(=O)C[C@H]1c2cc(F)ccc2S(=O)(=O)N1c1ccc(N(C)C)cc1`?
bovine MsrA act: -1.3; rCAG binder: 4.2; NadD block: 2.1; MsrA inh: 0.3

How did COCCNC(=O)/C(C#N)=C1\N=C(NC(=O)c2ccco2)c2ccccc21 do in these assays?
bovine MsrA act: -4.1; rCAG binder: 0.2; NadD block: 6.1; MsrA inh: 4.8*; MsrA inh confirm: 2.9

How did O=C1CCC(/C=C/c2ccccc2)=NN1 do in these assays?
bovine MsrA act: -2.3; rCAG binder: -0.7; NadD block: 0.4; MsrA inh: 3.5

Results for Cc1cccc(NC(=O)c2nc[nH]c2C(=O)NCc2ccccc2)c1 ?
bovine MsrA act: -5.7; rCAG binder: 8.3; NadD block: 1.4; MsrA inh: -0.5

Results for CN(C)C1=NC(=O)/C(=C\c2ccccc2)S1 ?
bovine MsrA act: -2.2; rCAG binder: 1.4; NadD block: -1.3; MsrA inh: 6.5*; MsrA inh confirm: 2.9

Results for COc1ccc(/C=C(/NC(=O)c2ccco2)C(=O)Nc2ccc(C(=O)O)cc2)cc1 ?
bovine MsrA act: -1.5; rCAG binder: 1.3; NadD block: -1.0; MsrA inh: 6.2*; MsrA inh confirm: 2.1

How did CCC(C)Cn1cnc2c(Sc3c([N+](=O)[O-])ncn3C)nc(N)nc21 (centres undefined) do in these assays?
bovine MsrA act: -2.9; rCAG binder: 2.6; NadD block: 3.1; MsrA inh: 4.9*; MsrA inh confirm: 4.9*

Results for CCOC(=O)[C@]12CCCCC/C=C\1N(Cc1ccc(OC)cc1)C(=O)[C@H]2CC(=O)NCCCOC ?
rCAG binder: -2.1

Results for O=C1c2ccccc2C(=O)c2c1oc(C(F)(F)F)c2C(=O)c1ccccc1 ?
bovine MsrA act: 2.5; rCAG binder: 1.4; NadD block: -4.9; MsrA inh: 50.9*; MsrA inh confirm: 58.3*

Results for O=C(CSc1nc2ncc(Br)cc2[nH]1)c1ccc([N+](=O)[O-])cc1 ?
bovine MsrA act: 2.4; rCAG binder: 11.3; NadD block: 5.5; MsrA inh: 1.4

How did O=C(N/N=C/c1ccc(O)cc1O)c1ccncc1 do in these assays?
bovine MsrA act: -1.2; rCAG binder: -2.5; NadD block: -1.9; MsrA inh: 4.9*; MsrA inh confirm: 3.7

How did CC(=O)C1=C(C)NC(SCC(=O)Nc2nc3ccccc3s2)=C(C#N)C1c1ccc(Cl)cc1 (centres undefined) do in these assays?
bovine MsrA act: -4.9; rCAG binder: 9.3; NadD block: 18.4; MsrA inh: 1.0

High-throughput results deposited in PubChem BioAssay by several laboratories.
